# A selection: hits, their analogues and other compounds. The true share with any hit is near 13%.
# Lassa entry inh: qHTS for Inhibitors of binding or entry into cells for Lassa Virus; Potency, µM (top dose mostly 37.9 µM), inactives show at the top dose activity change, negative = inhibition, most hits filed as inhibitors; actives 1.2% (n = 300,000); Lassa virus pseudotype entry inhibition, cell reporter; AID 540256, 2011; calls by dose curve; tested in HEK293 cells; further: potency means the concentration at half of the fitted maximal effect; on the % scale 0 is the no-effect control and ±100 the full control effect; nearly all actives have a fitted effect of over 50% in size
# FMDV antiviral: High Throughput Screening for Foot and Mouth Disease Virus Antivirals; FMDV antiviral cell-based qHTS; Potency, µM (highest dose often 57.9 µM), for inactives: top-dose activity change, negative = inhibition, actives largely listed as inhibitors; actives 1.2% (n = 410,000); calls by dose curve; tested in HEK293T cells; further: read-out not given here; potency means the concentration at half of the fitted maximal effect; on the % scale 0 is the no-effect control and ±100 the full control effect; nearly all actives have a fitted effect of over 45% in size
# Marburg entry inh: qHTS for inhibitors of binding or entry into cells for Marburg Virus; Potency, µM (highest dose often 37.8 µM), without a hit: at the highest dose activity change, negative = inhibition, actives largely listed as inhibitors; Marburg virus pseudotyped entry inhibition, cell reporter; AID 540276, 2011; actives 1.8% (n = 300,000); calls by dose curve; tested in HEK293 cells; further: potency means the concentration at half of the fitted maximal effect; on the % scale 0 is the no-effect control and ±100 the full control effect
# Shiga toxin inh: A qHTS for Small Molecule Inhibitors of Shiga Toxin. inhibition, % at 38.7 µM. actives 9.2% (n = 290,000). Vero cells, Shiga toxin protein synthesis inhibition reporter; in the data active means inhibition mostly above about 28%, no sharp cut-off; inactive means mostly below about 43%; further: 0% is about no effect
# CHX counter-1: Cycloheximide Counterscreen for Small Molecule Inhibitors of Shiga Toxin; cell reporter, cycloheximide protein synthesis inhibition counterscreen; max response, %; actives 12% (n = 300,000); AID 2314, 2010; in the data active means max response mostly above about 13%, no sharp cut-off; inactive means mostly below about 14%; further: read at 38.3 µM for the half of the compounds with a filed dose; 0% is about no effect
# HCV inhibitor: qHTS Assay for Inhibitors of Hepatitis C Virus (HCV); Huh7.5.1 HCVcc-Cre infection, luciferase reporter, 44 h; Potency, µM (titrated, usually from 41.8 µM), for inactives: at the top dose activity change, negative = inhibition, usual class: inhibitors; actives 3.4% (n = 340,000); AID 651820, 2012; active means well fitted inhibition curve with a large enough effect; inconclusive means small, poorly fitted or top-dose-only effect, or another doubt; inactive means no such curve, though single readings can be large or run the other way; further: potency means the concentration at half of the fitted maximal effect; on the % scale 0 is the no-effect control and ±100 the full control effect
#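 Cells (1,000/well) were plated 4 h before compound, then infected with HCVcc-Cre virus (~0.5 moi). After 44 h further culture, infection was read as luciferase luminescence following a 15 min substrate incubation at room temperature.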
# CHX counter-2: Cycloheximide Counterscreen for Small Molecule Inhibitors of Shiga Toxin (Confirmatory); shares compounds with Shiga toxin inh; Cycloheximide counterscreen, protein synthesis reporter, Shiga toxin assay; Potency, µM (highest dose often 38.3 µM), without a hit: at the top dose activity (activation), most hits filed as activators; actives 3% (n = 510); AID 2318, 2010; calls by dose curve; further: potency means the concentration at half of the fitted maximal effect; 0% is about no effect
# Active calls of the source: *; ? = inconclusive; nt = not tested or not shown; [ ] = remark or other dose.
SMILES,Lassa entry inh,FMDV antiviral,Marburg entry inh,Shiga toxin inh,CHX counter-1,HCV inhibitor,CHX counter-2
O=C(Nc1ccc(Cl)cc1)c1ccncc1,1%,43%,0%,52*,20,-4%,?
CCOC(=O)c1c(NC(=O)CNCCOC)sc2c1CCCC2,10%,-5%,22%,15,-2,?,nt
COc1ccc(C(=O)NC(c2ccccc2Cl)c2cc(Cl)c3cccnc3c2O)cc1 (configuration not stated),?,-13%,nt,-2,-2,nt,nt
CN1CCN(C(=O)CN(C)S(=O)(=O)c2ccc(F)cc2)CC1,2%,14%,6%[46.1 µM],38*,-3,-2%,-1%
O=C(/C=C/c1ccccc1)NCCc1ccc2c(c1)OCCO2,?,12%,-22%,36*,8,-9%,-1%
O=C(Nc1cccc(-c2csc(Nc3ccc(Cl)cc3)n2)c1)c1ccccc1,nt,-7%,nt,29*,2,?,?
COC(=O)C1CCN(C(=O)Cc2ccc(Br)cc2)CC1,?,15%,20%,66*,28*,?,nt
CSc1cccc(NC(=O)c2c(Cl)cnn2C)c1,?,34%,26%,33*,14,9%,?
Cc1cccc(NC(=O)c2cccc(C(=O)Nc3cccc(C)c3)n2)c1,?,0%,-9%[46.1 µM],nt,nt,9%,nt
Cc1c(C(=O)Nc2ccc(F)c(F)c2)oc2ccc(S(=O)(=O)N3CCCCC3)cc12,16%[46.1 µM],14µM*,?,24,1,6.3µM*,nt
Cn1ncc(Cl)c1C(=O)Nc1ccc(Cl)cn1,20%,19%,5%,45*,15,11%,?
C=CC[C@H](CC(=O)NCCO)C(=O)NC[C@H](OC(=O)[C@@H](CC=C)Cc1ccc(F)cc1)c1ccccc1,nt,-13%,nt,nt,nt,-5%,nt
Cc1cccc(Nc2nc(-c3ccccc3)nc3ccccc23)c1,-8%[46.1 µM],-29%,nt,nt,nt,nt,nt
O=C(/C=C/Nc1ccc(F)cc1F)c1ccco1,?,-83%,?,49*,10,?,0.25µM*
CCC(=O)Nc1ccc(C(=O)NCc2ccccn2)cc1,6%,2%,-6%,3,-4,-4%,nt
c1ccc2[nH]c(-c3cscn3)nc2c1,27%,27%,22%,102*,53*,-12%[8.37 µM],nt
CC(=O)Nc1ccc(N2N=C(C)C(N=Nc3ccccc3)C2=O)cc1 (configuration not stated),22%,16%,21%,53*,-2,-2%,?
O=C1CC(C(=O)N2CCC3(CC2)OCCO3)CN1CCc1ccccc1 (configuration not stated),2%,-4%,-6%,-14,-2,0%,nt
COc1ccc(CC(=O)NC(C)c2nnc(SCC(=O)Nc3nc(C)cs3)n2C)cc1 (configuration not stated),4%,5%,19%,30*,0,-18%,-1%
CCCCn1c(SCC(=O)c2ccccc2)nc2c1c(=O)[nH]c(=O)n2C,-1%,?,?,16*,-1,-3%,0%
N#Cc1cccc(NCC(=O)Nc2cccc(S(=O)(=O)N3CCCCC3)c2)c1,nt,12%,nt,nt,nt,?,nt
Cc1cnc(NC(=O)c2ccc(-c3nc4ccccc4s3)o2)s1,-3%,-3%,16%,60*,11,-3%,?
O=c1c2ccccc2c(-c2ccccc2)nn1Cc1c(Cl)cccc1Cl,-13%,18%,-18%,-6,-2,-20%,nt
c1ccc(-c2nnc(-c3ccccn3)s2)nc1,?,-75%,1.1µM*,54*,59*,12%,nt
Cc1ccc(Cl)cc1N1CCN(C(=O)c2cn(C3CCCCC3)c(=O)c3c2c2ccccc2n3C)CC1,?,-10%,?,nt,nt,nt,nt
SMILES,Lassa entry inh,FMDV antiviral,Marburg entry inh,Shiga toxin inh,CHX counter-1,HCV inhibitor,CHX counter-2
COc1cccc(C(=O)N(C)C(C)c2nc3ccccc3s2)c1 (configuration not stated),-16%[46.1 µM],2%,1%[46.1 µM],1,4,5%,nt
O=C(O)C1=C[C@@H](c2ccc(Br)cc2)C[C@@H](OCc2ccc(CO)cc2)O1,nt,-1%,nt,-7,3,?,nt
COc1cccc(CNC(=O)c2ccc(C)c(NC3=NC4CS(=O)(=O)CC4S3)c2)c1 (configuration not stated),nt,0%,nt,11*,-1,13%,3%
O=C(O)C1CCCCC1C(=O)Nc1ccc(-c2ccccc2)cc1 (configuration not stated),7%,4%,5%[46.1 µM],53*,12,8%,-1%
COc1ccc(CN2C(=O)c3ccccc3C2c2nnnn2C(C)C)cc1 (configuration not stated),nt,-5%,nt,nt,nt,nt,nt
CC(=O)c1ccc(-c2cccc([C@H]3[C@@H]4C=CC[C@@H](C)[C@@H]4C(=O)N3Cc3ccccc3)c2)cc1,nt,-3%,nt,36*,18,11µM*,-1%
CCOc1ccc(C2C(C#N)=C(N)Oc3cc(C)[nH]c(=O)c32)cc1OC (configuration not stated),2%,3%,14%,-3,9,15%,nt
CCOc1ccccc1C=C1SC(=S)N(CC)C1=O,-12%[46.1 µM],-9%,13%[46.1 µM],nt,nt,6%,nt
CC12CCC(=O)N1C(C(=O)O)Cc1c2[nH]c2ccccc12 (configuration not stated),1%,1%,5%[46.1 µM],-9,-2,22%,nt
CCc1ccc(NC(=S)N(CCOC)C2CCN(C(C)=O)CC2)cc1,nt,-2%,nt,24,5,12%,nt
CCNC(=O)C(=O)Nc1ccc([N+](=O)[O-])cc1,11%,26%,0%,-1,5,-4%,nt
Cc1ccc(-c2nn(C)c(=O)c3ccccc23)cc1S(=O)(=O)NCCN(C)C,-21%[46.1 µM],20%,11µM*,-5,-2,6%,nt
COc1cccc(C(=O)NNC(=O)C2CC(C)=C(C)CC2C(=O)O)c1 (configuration not stated),5%,-10%,-17%,37*,2,13%,-1%
Cc1ccc(-c2ccc(CCC(=O)O)n2-c2ccc(C(=O)O)cc2)cc1,nt,-2%,nt,36,11,8%,nt
Cc1ccc(Nc2cc(C)nn2-c2nc(C)cc(C)n2)cc1,?,0%,?,-17,7,?,nt
Cc1nc(N2CCN(c3ccccn3)CC2)c2c(C)c(C(=O)Nc3ccc(Br)cc3C)sc2n1,nt,-12%,nt,18,-2,9%,nt
O=C(c1cc2c(s1)-c1ccccc1OC2)N1CCN(c2ccccc2)CC1,nt,0%,8%[46.1 µM],62*,5,4%,-2%
O=C(C(Sc1ccccc1)c1ccccc1)N1CCOCC1 (configuration not stated),7%,-12%,-2%,46*,-1,18%,-4%
CCN(CC)CCCC(C)n1c(C)cc(C(=O)NS(=O)(=O)c2ccc(C)cc2)c1C (configuration not stated),nt,-2%,nt,nt,nt,nt,nt
